Screens (PubChem BioAssay)
Six1-Eya2 inh = qHTS Assay for Inhibitors of the Six1/Eya2 Interaction; Homeobox protein SIX1 (Homo sapiens) + Protein phosphatase EYA2 (Homo sapiens), …; activity change, % (no concentration beside the values); actives 0.56% (n = 360,000); AlphaScreen GST-Six1/His-Eya2 binding, biochemical; active compounds read low; AID 651725, 2012; in the data active means activity change below about -65%; inconclusive means mostly about -30% to -63%; further: on the % scale 0 is the no-effect control and ±100 the full control effect
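Compounds are tested against tagged Six1 and Eya2 proteins bridged by glutathione donor and nickel acceptor beads; after a one-hour incubation at 37 °C without light, AlphaScreen emission is recorded.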
BAZ2B inh = qHTS Assay for Inhibitors of BAZ2B. AlphaScreen BAZ2B-H3K14Ac peptide displacement. Potency, µM (titrated, usually from 114 µM), for the others: top-dose activity change, negative = inhibition, actives largely listed as inhibitors. actives 4.4% (n = 360,000); further: potency means the concentration at half of the fitted maximal effect; on the % scale 0 is the no-effect control and ±100 the full control effect; nearly all actives have a fitted effect of over 60% in size
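Inhibition is scored as reduced AlphaScreen emission. The BAZ2B/b-H3(5-23)K14Ac complex (50 nM each) in PBS pH 7.4, 0.01% Tween-20 meets compound (up to 110 uM) for 30 min at RT before bead addition.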
G9a block = qHTS Assay for Inhibitors of Histone Lysine Methyltransferase G9a | G9a H3K9 monomethylation, AlphaScreen, 2 h | AID 504332, 2011 | Potency, µM (top dose mostly 102 µM), for inactives: top-dose activity, negative = inhibition, most hits filed as inhibitors | Histone-lysine N-methyltransferase EHMT2 (Homo sapiens), Q96KQ7 | actives 8.8% (n = 350,000); further: potency means the concentration at half of the fitted maximal effect; on the % scale 0 is the no-effect control and ±100 the full control effect; nearly all actives have a fitted effect of over 75% in size
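Quantitative HTS format: methyltransferase activity on a biotin-tagged H3K9 peptide is measured by AlphaScreen, using a rabbit anti-monomethyl-H3K9 antibody with streptavidin donor and anti-IgG acceptor beads. Final levels are 20 nM enzyme, 500 nM peptide, 20 uM SAM; 2 h RT.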
JMJD2A Tudor inh = qHTS Assay for Inhibitors of JMJD2A-Tudor Domain; Lysine-specific demethylase 4A (Homo sapiens), O75164; AlphaScreen JMJD2A-Tudor / H3K4me3 peptide binding; Potency, µM (titrated, usually from 114 µM), for inactives: top-dose activity change, negative = inhibition, most hits filed as inhibitors; actives 4.4% (n = 390,000); AID 504339, 2011; further: potency means the concentration at half of the fitted maximal effect; on the % scale 0 is the no-effect control and ±100 the full control effect; nearly all actives have a fitted effect of over 50% in size
Target sequence (O75164 whole entry, looked up, the tested form may be a part): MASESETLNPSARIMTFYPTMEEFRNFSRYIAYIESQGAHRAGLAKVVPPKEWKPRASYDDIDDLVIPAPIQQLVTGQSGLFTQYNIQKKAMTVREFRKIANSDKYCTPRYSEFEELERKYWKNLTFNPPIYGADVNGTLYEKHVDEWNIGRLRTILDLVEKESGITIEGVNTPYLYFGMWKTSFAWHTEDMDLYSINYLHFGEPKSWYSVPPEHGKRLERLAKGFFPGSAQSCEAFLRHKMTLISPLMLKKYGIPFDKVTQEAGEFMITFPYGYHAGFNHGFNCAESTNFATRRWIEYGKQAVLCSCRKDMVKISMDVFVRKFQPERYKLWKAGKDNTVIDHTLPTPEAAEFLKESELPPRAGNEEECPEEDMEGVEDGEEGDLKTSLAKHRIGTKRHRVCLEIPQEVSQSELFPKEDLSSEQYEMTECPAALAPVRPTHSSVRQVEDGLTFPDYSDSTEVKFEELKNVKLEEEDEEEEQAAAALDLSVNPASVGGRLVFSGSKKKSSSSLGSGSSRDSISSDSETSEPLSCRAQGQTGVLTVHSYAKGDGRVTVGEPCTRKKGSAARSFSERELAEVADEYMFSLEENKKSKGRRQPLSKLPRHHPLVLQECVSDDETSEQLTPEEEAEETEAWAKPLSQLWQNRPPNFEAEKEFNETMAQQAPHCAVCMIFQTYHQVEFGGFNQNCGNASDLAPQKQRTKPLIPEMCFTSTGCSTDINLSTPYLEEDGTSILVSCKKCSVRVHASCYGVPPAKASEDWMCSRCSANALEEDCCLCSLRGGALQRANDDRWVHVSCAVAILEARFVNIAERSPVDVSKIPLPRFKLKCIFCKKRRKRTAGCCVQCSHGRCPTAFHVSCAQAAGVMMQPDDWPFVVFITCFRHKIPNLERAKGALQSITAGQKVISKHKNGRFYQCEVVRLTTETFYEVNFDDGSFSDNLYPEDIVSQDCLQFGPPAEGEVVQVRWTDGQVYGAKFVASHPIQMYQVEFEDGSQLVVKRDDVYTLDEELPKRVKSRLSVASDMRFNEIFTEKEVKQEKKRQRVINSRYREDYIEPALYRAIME
CtBP-E1A blk = qHTS Assay for Inhibitors of the CtBP/E1A Interaction; AlphaScreen GST-E1A/His-CtBP binding, 1536-well; active compounds read low; activity change, % (concentration not given with the values); actives 0.49% (n = 340,000); AID 651724, 2012; in the data active means activity change below about -65%; inconclusive means mostly about -30% to -63%; further: on the % scale 0 is the no-effect control and ±100 the full control effect
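In 5 uL wells, 23 nL compound meets equimolar GST-E1A and His-CtBP (5X stock 125 nM each) for 2 h, 37 °C. Beads (5X, 50 ug/mL) then 1 h, 37 °C, dark.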
HP1b chromo inh = HTS for Inhibitors of HP1-beta Chromodomain Interactions with Methylated Histone Tails. Chromobox protein homolog 1 (Homo sapiens), P83916. AlphaScreen HP1-beta / biotin-H3K9me3 peptide binding. Potency, µM (doses to about 114 µM), for the others: at the top dose activity change, negative = inhibition, most hits filed as inhibitors. actives 0.56% (n = 390,000); further: potency means the concentration at half of the fitted maximal effect; nearly all actives have a fitted effect of over 70% in size
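AlphaScreen: HP1-beta (50 nM) preformed 30 min with biotin-H3(1-18)K9me3 peptide (50 nM) in PBS pH 7.4, 0.01% Tween-20. Compound added for 30 min at RT, then streptavidin donor/nickel chelate acceptor beads (10 ug/mL) for 30 min.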
Numbers without * were called inactive; ? = inconclusive; / = not tested or not shown; [ ] = another dose, or the depositor's remark. Rows were chosen to be rich in hits. Some 10% of all compounds tested hit in one or more screens of this group. Unless noted, the call rests on the fitted dose curve; in most records, active means well fitted inhibition curve with a large enough effect; inconclusive means small, poorly fitted or top-dose-only effect; inactive means no such curve, though single readings can be large or run the other way.

SMILES	Six1-Eya2 inh	BAZ2B inh	G9a block	JMJD2A Tudor inh	CtBP-E1A blk	HP1b chromo inh
Nc1nc(Nc2ccc(Cl)cc2)nc(NCCO)c1[N+](=O)[O-]	?	?	50µM*	-1%	?	14%
CCN(CC)S(=O)(=O)c1ccc2c(c1)c(=O)c(C(=O)N1CCN(c3cc(Cl)ccc3C)CC1)cn2C	/	/	-3%[59 µM]	-9%	/	28%
CC[n+]1ccc(C)c2cc(S(=O)C(F)(F)F)ccc21 (centres undefined)	4	-5%	?	-29%	3	-11%
COc1ccc(-c2nc(SCC(=O)NC3CCCC3)c(-c3ccc(OC)cc3)[nH]2)cc1	-13	?	50µM*	?	-4	-16%
Cc1ccc(C(=O)Nc2nnc(S(=O)(=O)N3CCOCC3)s2)cc1	-6	4%	?	-9%	-6	38%
O=C(O)/C=C/c1cn(Cc2ccccc2)nc1-c1cccnc1	0	-38%	/	-12%	-2	29%
Cc1cc(NC(=O)Nc2ccccc2)n(C(C)(C)C)n1	4	22%	5%	-16%	-5	15%
CCOC(=O)C1CCCN(C(=O)Cc2ccc(OC)c(OC)c2)C1 (centres undefined)	-13	9%	20%[59 µM]	-24%	-9	13%
C=CCc1cccc(/C=N/NC(=O)CNc2ccccc2)c1O	-3	-4%	31%[59 µM]	-8%	-2	38%
O=c1ccccn1CCOc1ccccc1Cl	9	8%	21%[59 µM]	-12%	9	12%
O=C(NC(=S)Nc1ccccc1N1CCCC1)c1ccc(F)cc1	?	25µM*	32µM*	35µM*	?	50µM*
CCOc1ccc(Br)cc1S(=O)(=O)Nc1cccc(-c2ccc(OC)nn2)c1	/	-11%	3%[59 µM]	-19%	/	8%[57 µM]
CCc1nnc(NC(=O)c2nc(S(C)(=O)=O)ncc2Cl)s1	/	-27%	7.1µM*	10µM*	/	46%
CCOC(=O)c1cccc(NC(=O)CCc2c(C)nc3cc(-c4ccc(Cl)cc4)nn3c2C)c1	/	-15%	-19%[59 µM]	-10%	/	28%
COc1ccc(CNC(=O)Nc2nc(C(N)Cc3ccc(C(F)(F)F)cc3)cs2)cc1 (centres undefined)	-12	/	/	/	-3	/
COCCN(Cc1ccccc1)C(=O)c1ccc2c(=O)n3c(nc2c1)CCC3	3	8%	7%	-9%	-4	22%
O=C1C(=O)N(c2ccc(O)cc2)C(c2ccccc2[N+](=O)[O-])/C1=C(\O)c1ccccc1 (centres undefined)	4	-20%	56µM*	-20%	3	-29%
c1ccc(CNc2nc3ccccc3n3cnnc23)nc1	2	-10%	45µM*	-13%	-2	27%
CCc1ccc2oc(-c3ccc(C)c(NC(=O)c4ccc(C#N)cc4F)c3)nc2c1	/	-4%	5%[59 µM]	-14%	/	29%
COc1ccc(/C=C/C(=O)OCC(=O)N2c3ccccc3CC2C)c(OC)c1 (centres undefined)	5	/	/	/	6	/
O=C1C=CC(=O)C(CNc2ccc(C(=O)OCc3ccccc3)cc2)=C1	-17	/	/	40µM*	-15	40µM*
COc1ccc(N2CCN(C(c3ccccc3)c3nnnn3C(C)C)CC2)cc1 (centres undefined)	/	/	/	?	/	2%
Cc1[nH]c2ccccc2c1C(C[N+](=O)[O-])c1ccco1 (centres undefined)	-16	?	50µM*	?	-8	-8%
O=C(COC(=O)C1CCN(C(=O)Nc2ccccc2)CC1)NCC(F)(F)F	6	2%	-37%	1%	5	23%
O=C(NC(=S)Nn1cnnc1)c1ccccc1Br	0	-28%	-127%[59 µM]	-15%	5	?
SMILES	Six1-Eya2 inh	BAZ2B inh	G9a block	JMJD2A Tudor inh	CtBP-E1A blk	HP1b chromo inh
O=c1ccc2cc(S(=O)(=O)N3CCOCC3)ccc2o1	8	-12%	4%[59 µM]	0%	1	12%
CC(=O)N/C(=C\c1ccc2c(c1)OCO2)C(=O)NC(C(=O)O)c1ccccc1 (centres undefined)	7	-18%	89µM*	-11%	4	8%
COc1cccc(Nc2nc(Nc3ccc(Cl)c(C(=O)O)c3)nc(C)c2[N+](=O)[O-])c1	-23	50µM*	?	?	-20	-5%
CCN(CC)C(=O)CSc1nnc(-c2ccco2)n1Cc1ccco1	-1	-10%	40µM*	-19%	-1	24%
O=S(=O)(N/N=C\c1ccc(-c2ccccc2Cl)o1)c1ccccc1	-20	?	7.9µM*	-36%	-5	?
Cc1cnc(C(=O)OCC(=O)Nc2c(Cl)cc(Cl)cc2Cl)cn1	6	12%	1%[59 µM]	-17%	2	17%
NS(=O)(=O)c1ccc(NC(=O)CN2CCCc3ccccc32)cc1	-13	-26%	28µM*	-20%	-3	9%
CCN(CC)c1ccc(S(=O)(=O)N2CCOCC2)cc1NC(=O)CNCc1cccc(Cl)c1	-4	/	/	50µM*	-3	?
CN(CC(=O)Nc1ccccc1Cl)CC(=O)N1CCc2ccccc21	-13	2%	21%[12.7 µM]	0%	10	10%
Cc1nnc(NC(=O)c2ccc(S(=O)(=O)N3CCCCC3C)cc2)o1 (centres undefined)	-18	15%	/	?	-30	27%
CCOc1cccc(C(=O)N(Cc2ccc(N(C)C)cc2)CC2CCCO2)c1 (centres undefined)	/	50µM*	14µM*	?	/	3%
O=C(CNC(=O)c1ccccc1O)N/N=C/c1cc(Br)ccc1OC(=O)/C=C/c1ccco1	-85*	-28%	52%[59 µM]	?	-95*	12%
CCOC(=O)c1c(C)[nH]c(C)c1S(=O)(=O)N1CCC(C(=O)NCc2ccc(OC)cc2)CC1	/	3%	-2%[59 µM]	89µM*	/	3%
CCN1C(=O)/C(=C/c2nc3ccccc3c(=O)n2-c2ccc(C)cc2)c2ccccc21	17	-32%	10%[59 µM]	-19%	1	-8%
O=c1cc(N2CCN(c3ccccc3)CC2)[nH]c(=O)n1C1CCCCC1	4	-5%	3%	-9%	-2	23%
COc1ccc(N=Nc2nc(-c3ccccc3)c(-c3ccccc3)[nH]2)cc1	-70*	8.9µM*	16µM*	8.9µM*	2	28µM*
